# Source: PubChem BioAssay (NCI)
# “And” between values parts separate entries of the source, which are not always exact repeats. Equal values may be shown once. This is part of a sample that, as a whole, favours compounds with a hit. Of some 83,000 tested, about 20% had one in any assay.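 How to read the values: 0–100, growth inhibition (40 = 60% inhibited); 0, no net growth; -100 to 0, cell death (-40 = 40% of starting cells died; -100 = all dead).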 The source made the active and inactive calls. The calls were made as follows: active = growth percent below 10; inactive = the rest.
# Tested on: MDA-MB-468 breast
# Experiment: NCI-60 one-dose screen, 48 h (100 = growth as untreated, 0 = no growth, -100 = all killed)
# Conditions: 10 µM unless noted
row,SMILES,growth
1,CN(C)CC(=O)Nc1ccc2ncnc(Nc3ccc(Oc4cccc(C(F)(F)F)c4)c(Cl)c3)c2c1,-2% (active)
2,COc1ccc(C(=O)c2c(N)c(C#N)cn2-c2ccc(Cl)cc2Cl)cc1,89.5% (inactive)
3,C=CCn1c(SCC(=O)Nc2ccc(C(=O)/C=C/c3ccc(Br)cc3)cc2)nnc1-c1c[nH]c2ccccc12,85.8% (inactive)
4,COc1ccc(/C(=C\c2cc(OC)c(OC)c(OC)c2)C(=O)N2CCCNCC2)cc1,98.1% (inactive)
5,COC(=O)/C=C1\SC(=Nc2cccc(Cl)c2)N(CCc2c[nH]c3ccccc23)C1=O,54.4% (inactive)
6,COc1cc(-c2nc3sccn3c2-c2ccnc(NCCNS(=O)(=O)c3ccccc3)n2)ccc1F,40.2% (inactive)
7,IC(I)I,106% (inactive)
8,CCCCCCCCCCCCCCn1c2ccccc2c2c3c(c4c5cc(OC)ccc5oc4c21)C(=O)NC3=O,106% (inactive)
9,O=C(CNc1nc2ccccc2s1)Nc1ccc(-c2nc3ccccc3s2)cc1,-17.8% (active)
10,CCc1ccccc1-n1c(-c2ccc(Cl)cc2)cc(-c2ccc(Cl)cc2)c(C#N)c1=O,87.6% (inactive)
11,COc1ccc(/C=C/C(=O)c2cc3c(N)c(C(=O)Nc4ccc(OC)cc4)sc3nc2C)cc1,11.6% (inactive)
12,Cc1cc2oc(=O)cc(CP(=O)(O)O)c2cc1O,89.8% (inactive)
13,CCCc1cn(CC(=O)Nc2nc3ccccc3s2)nn1,110% (inactive)
14,COc1cc2nc(-c3cnc(N(C)C)nc3)nc(NC3CCN(Cc4ccccc4)CC3)c2cc1OC,-72.1% (active)
15,CN1CCN(c2ccc(C(=O)Nc3cccc(C#Cc4cccc5[nH]nc(N)c45)c3)cc2C(F)(F)F)CC1,-26.6% (active)
16,COc1ccc(/C=N\NC(=O)CN2CCN(c3cc4c(cc3F)c(=O)c(C(=O)N/N=C/c3ccc(OC)cc3)cn4C3CC3)CC2)cc1,84.3% (inactive)
17,COc1ccccc1C(C)=O,108% (inactive) and 111% (inactive)
18,CC(=O)C1=C(O)C=C2Oc3c(C(=O)/C=C/c4c(Cl)cccc4Cl)c(O)c(C)c(O)c3[C@]2(C)C1=O,-39.7% (active)
19,C#C[C@]1(O)CC[C@H]2[C@@H]3CC=C4c5sc(Nc6ccccc6)nc5CC[C@]4(C)[C@H]3CC[C@@]21C,7.27% (active)
20,COc1cc(/C=C2\CCC/C(=C\c3cc(CN4CCCC4)c(O)c(OC)c3)C2=O)cc(CN2CCCC2)c1O,67.2% (inactive)

row,SMILES,growth
1,O=C(NNc1nc2cc(F)c(F)cc2n2cccc12)c1ccncn1,-25.6% (active)
2,C=CCc1c(O)c(C(=O)/C=C/c2ccccc2)c(OC)c2ccoc12,6.58% (active)
3,Nc1ccc(Sc2ccc([N+](=O)[O-])c3nonc23)cc1,67.3% (inactive)
4,COc1ccc(-c2nc(SCC(C)C)nc(N/N=C\c3cccc([N+](=O)[O-])c3)c2C#N)cc1,58.1% (inactive)
5,Cc1ccc(C(=O)c2oc3ccc4c(C)cc(=O)oc4c3c2C)cc1,16% (inactive)
6,O=C(CCN1CCCC1)Nc1ccc2c(Nc3ccc(Br)cc3)c3ccccc3nc2c1,39.5% (inactive)
7,Cc1ccc(C(=O)Nc2ccc(CN3CCN(C)CC3)c(C(F)(F)F)c2)cc1C#Cc1cnc(N)c2ccc(C#N)cc12,34.9% (inactive)
8,C=CCCCC(=O)CCC(=O)OCC1O[C@@H](O[C@@H]2C(O)[C@@H](OC(C)=O)C(C)O[C@H]2O[C@H](CC=C)CCCCC)C(O)[C@@H](OC(=O)/C(C)=C/C)[C@@H]1OC(=O)/C=C/c1ccccc1 (stereo not given in full),-23.6% (active)
9,COc1cc(OC)cc(C(=O)Nc2cccc(C#Cc3cccc4[nH]nc(N)c34)c2)c1,31.8% (inactive)
10,COC1=CC(=O)C[C@@H](C)[C@]12Oc1c(Cl)c(OC)cc(OC)c1C2=O,76.8% (inactive)
11,O=C(/C(Br)=C/c1ccccc1)c1ccccc1,-31.9% (active)
12,C=C(Cl)COC(=O)C(C)(C)O,118% (inactive)
13,O=c1c2cccc3c(NC4CCCCC4)ccc(c32)c2nc3ccccc3n12,-4.69% (active)
14,C=C(C)[C@@H]1CC[C@]2(CO)CC[C@]3(C)[C@H](CC[C@@H]4[C@@](C)(CCCN)[C@H](C(=C)C)CC[C@]43C)[C@@H]12,-71.4% (active)
15,C=C1CC[C@@H]2[C@](C)(CO)[C@H](O)CC[C@@]2(C)[C@@H]1C/C(O)=C1\CCOC1=O,90.8% (inactive)
16,N#CC1=C(N)Oc2ccc3ccccc3c2C1c1ccc([N+](=O)[O-])cc1 (stereo not given),66.7% (inactive)
17,Cc1[nH]c(C(=O)Nc2ccc(C(N)=O)cc2OC(C)C)c(Cl)c1Cl,68.4% (inactive)
18,COc1cc2ncnc(Nc3ccc(F)c(Cl)c3)c2cc1OCC(=O)N1CCN(c2ccccc2)CC1,-17.5% (active)
19,Oc1ccc(Cl)cc1-c1cc(-c2ccccc2Cl)[nH]n1,3.92% (active)
20,CCCCCCCCCCCCCCCCCCNCc1ccc(Cl)cc1,-71.9% (active)
